Assay results reported in PubChem BioAssay (NCATS).
Inconclusive results are not listed. The source made the active and inactive calls. Calls follow the shape of the dose curve; as a rule, active = well fitted curve in the direction sought with a large enough effect; inconclusive = small, poorly fitted or top-dose-only effect, or another doubt; inactive = no such curve, though single readings can be large; an effect the other way counts as inactive or inconclusive.

Assays:
[1] = Quantitative High-Throughput drug screen in 47 multiple myeloma cell lines against the NCATS MIPE library collection: VP6_DJ cell viability assay (AID 1919867); also: nearly all actives have a fitted effect of over 40% in size
How it was run: (§1)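 Readout: median RLU from CellTiter-Glo after 5 min at room temperature. Preceding step was 48 h drug treatment of 500 cells/well at 37 °C, 5% CO2, with DMSO-only and media-only control wells.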

[2] = Quantitative High-Throughput drug screen in 47 multiple myeloma cell lines against the NCATS MIPE library collection: UTMC2_PLB cell viability assay (AID 1919868); also: nearly all actives have a fitted effect of over 55% in size
How it was run: as §1

[3] = Quantitative High-Throughput drug screen in 47 multiple myeloma cell lines against the NCATS MIPE library collection: PE2_PLB cell viability assay (AID 1919869); also: nearly all actives have a fitted effect of over 35% in size
How it was run: as §1

[4] = Quantitative High-Throughput drug screen in 47 multiple myeloma cell lines against the NCATS MIPE library collection: PCM6_Riken cell viability assay (AID 1919870); also: nearly all actives have a fitted effect of over 30% in size
How it was run: as §1

[5] = Quantitative High-Throughput drug screen in 47 multiple myeloma cell lines against the NCATS MIPE library collection: RPMI8226_ATCC cell viability assay (AID 1919871); also: nearly all actives have a fitted effect of over 30% in size
How it was run: as §1

[6] = Quantitative High-Throughput drug screen in 47 multiple myeloma cell lines against the NCATS MIPE library collection: OPM2_DSMZ cell viability assay (AID 1919872); also: nearly all actives have a fitted effect of over 30% in size
How it was run: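 Steps: seed 500 cells per well; pin-transfer MIPE 4.0 library; incubate 48 h at 37C, 5% CO2, humidified; add CellTiter-Glo, 5 min room temperature; read luminescence.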

[7] = Quantitative High-Throughput drug screen in 47 multiple myeloma cell lines against the NCATS MIPE library collection: KMS11_JCRBsus cell viability assay (AID 1919873); also: nearly all actives have a fitted effect of over 50% in size
How it was run: as §1

[8] = Quantitative High-Throughput drug screen in 47 multiple myeloma cell lines against the NCATS MIPE library collection: KMS28BM_JCRB cell viability assay (AID 1919874); also: nearly all actives have a fitted effect of over 35% in size
How it was run: as §1

[9] = target: Cytochrome P450 2D6 (Homo sapiens) (UniProt P10635); test: qHTS for inhibitors of CYP2D6 against the NCATS DSHEA and TCM libraries (AID 1919972)
How it was run: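 qHTS, concentration–response format with most substances from 19.5 nM. CYP2D6 + pro-luciferin substrate, 15 min with compound, then 1x NADPH regen, 30–45 min RT dark. Glo detection 30 min, luminescence. Quinidine control.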

Measured: Potency
Potency is read from the fitted curve at half-maximal effect.

Cytochrome P450 2D6 (Homo sapiens), sequence (P10635 whole entry, looked up): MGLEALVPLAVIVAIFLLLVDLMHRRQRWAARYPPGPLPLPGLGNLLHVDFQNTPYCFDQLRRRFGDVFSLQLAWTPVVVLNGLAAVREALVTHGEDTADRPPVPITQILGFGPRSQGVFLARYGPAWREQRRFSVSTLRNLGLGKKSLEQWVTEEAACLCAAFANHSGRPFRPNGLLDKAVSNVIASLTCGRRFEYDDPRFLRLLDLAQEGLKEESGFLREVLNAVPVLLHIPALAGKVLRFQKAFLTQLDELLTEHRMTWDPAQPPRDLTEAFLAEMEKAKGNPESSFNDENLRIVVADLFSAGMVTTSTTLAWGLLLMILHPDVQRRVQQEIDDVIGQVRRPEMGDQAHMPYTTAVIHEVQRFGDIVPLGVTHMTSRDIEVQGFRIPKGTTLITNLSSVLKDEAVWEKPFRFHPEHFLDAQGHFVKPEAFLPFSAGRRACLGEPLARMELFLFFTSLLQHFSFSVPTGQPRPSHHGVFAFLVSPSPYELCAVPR

CCn1cc(C(=O)O)c(=O)c2cc(F)c(N3CCNCC3)cc21
not listed: [9]
inactive: all other assays above

CNCC[C@H](Oc1cccc2ccccc12)c1cccs1
active: [1] 3.72 µM | [2] 2.64 µM | [3] 4.18 µM | [4] 3.72 µM | [5] 23.5 µM | [7] 26.4 µM | [8] 26.4 µM

CCOCC(O)COc1ccc(NC(=O)CC[S+](C)C)cc1 (centres undefined)
inactive: [1] | [2] | [3] | [5] | [8]

Nc1nc(F)nc2c1ncn2[C@@H]1O[C@H](CO)[C@@H](O)[C@@H]1O
active: [1] 0.132 µM | [2] 0.235 µM | [3] 0.209 µM | [4] 0.264 µM | [5] 0.418 µM | [6] 0.833 µM | [7] 0.296 µM | [8] 0.526 µM

CC(C)(C)C(=O)OCOP(=O)(COCCn1cnc2c(N)ncnc21)OCOC(=O)C(C)(C)C
active: [1] 1.05 µM | [2] 0.526 µM | [3] 0.187 µM | [5] 18.7 µM | [6] 23.5 µM | [7] 23.5 µM | [8] 11.8 µM

COc1cc(NCc2ccc3nc(N)nc(N)c3c2C)cc(OC)c1OC
active: [1] 2.64 µM | [2] 0.743 µM | [3] 1.66 µM | [4] 4.69 µM | [5] 16.6 µM | [6] 18.7 µM | [7] 2.64 µM | [8] 20.9 µM

O[C@@H](CNC[C@H](O)[C@H]1CCc2cc(F)ccc2O1)[C@@H]1CCc2cc(F)ccc2O1
active: [1] 14.8 µM | [2] 20.9 µM | [3] 26.4 µM | [4] 16.6 µM | [5] 20.9 µM | [6] 18.7 µM | [7] 7.43 µM | [8] 18.7 µM

CC(C)(Sc1cc(C(C)(C)C)c(O)c(C(C)(C)C)c1)Sc1cc(C(C)(C)C)c(O)c(C(C)(C)C)c1
active: [1] 18.7 µM | [2] 5.9 µM | [3] 6.62 µM
inactive: [7] | [8]

CCCc1nc(C)c2c(=O)[nH]c(-c3cc(S(=O)(=O)N4CCN(CC)CC4)ccc3OCC)nn12
active: [1] 5.9 µM | [2] 10.5 µM | [3] 5.9 µM | [4] 5.26 µM | [5] 9.35 µM | [6] 5.9 µM | [7] 2.96 µM | [8] 3.72 µM

Cc1ccc(S(=O)(=O)N[C@@H](Cc2ccccc2)C(=O)CCl)cc1
active: [1] 9.35 µM | [2] 13.2 µM | [3] 10.5 µM | [4] 11.8 µM | [5] 20.9 µM | [6] 18.7 µM | [7] 9.35 µM | [8] 11.8 µM

COc1ncnc(NS(=O)(=O)c2ccc(N)cc2)c1OC
not listed: [6] | [9]
inactive: all other assays above

CC(C)(C)NC(=O)[C@H]1CC[C@H]2[C@@H]3CC[C@H]4NC(=O)C=C[C@]4(C)[C@H]3CC[C@]12C
active: [1] 0.662 µM | [2] 1.66 µM | [3] 1.32 µM | [4] 0.59 µM
inactive: [5] | [6] | [7] | [8]

CC(=O)Oc1ccccc1C(=O)Nc1ncc([N+](=O)[O-])s1
active: [1] 17.1 µM | [2] 13.6 µM | [3] 13.6 µM | [4] 27 µM | [5] 19.1 µM | [7] 17.1 µM

Nc1[nH]c(=O)ncc1F
inactive: [2] | [3] | [6] | [7] | [8]
active: [1] 20.9 µM

O=NN(CCCl)C(=O)NC1CCCCC1
not listed: [5] | [6] | [9]
inactive: all other assays above

COC(=O)Nc1nc2ccc(Sc3ccccc3)cc2[nH]1
active: [1] 1.05 µM | [2] 2.09 µM | [3] 1.18 µM | [5] 5.26 µM | [6] 3.32 µM | [7] 0.935 µM | [8] 0.935 µM

COc1ccc(C(=O)CC(=O)c2ccc(C(C)(C)C)cc2)cc1
active: [1] 2.64 µM | [2] 3.72 µM | [3] 5.26 µM | [4] 0.935 µM | [8] 7.43 µM
inactive: [7]

CN1CCCC(n2nc(Cc3ccc(Cl)cc3)c3ccccc3c2=O)CC1 (centres undefined)
active: [1] 1.48 µM | [2] 1.87 µM | [3] 7.43 µM | [4] 3.32 µM | [7] 1.32 µM | [8] 0.372 µM

Nc1nc(=S)c2[nH]cnc2[nH]1
active: [1] 1.66 µM | [2] 5.9 µM | [3] 1.66 µM | [4] 7.43 µM | [5] 4.69 µM | [6] 3.72 µM | [7] 4.18 µM | [8] 5.26 µM

Oc1c(Cl)cc(Cl)c2cccnc12
active: [1] 5.9 µM | [2] 11.8 µM | [3] 9.35 µM | [4] 9.35 µM | [5] 18.7 µM | [6] 26.4 µM | [7] 18.7 µM | [8] 16.6 µM

CC(C)C[C@H](NC(=O)[C@H](CCc1ccccc1)NC(=O)CN1CCOCC1)C(=O)N[C@@H](Cc1ccccc1)C(=O)N[C@@H](CC(C)C)C(=O)[C@@]1(C)CO1
active: [1] 0.001 µM | [2] 0.001 µM | [3] 0.001 µM | [4] 0.001 µM | [5] 0.0166 µM | [6] 0.0166 µM | [7] 0.0053 µM | [8] 0.0053 µM

COC(=O)Nc1nc2ccc(C(=O)c3ccccc3)cc2[nH]1
active: [1] 2.35 µM | [2] 2.35 µM | [3] 2.96 µM | [4] 5.9 µM | [6] 1.48 µM | [7] 0.332 µM

Cc1nnc(C(=O)NC(C)(C)c2nc(C(=O)NCc3ccc(F)cc3)c(O)c(=O)n2C)o1
not listed: [8] | [9]
inactive: all other assays above

CCn1cc(C(=O)O)c(=O)c2cc(F)c(N3CCN(C)CC3)cc21
not listed: [5] | [8] | [9]
inactive: all other assays above

CC1=C(C(=O)O)N2C(=O)[C@@H](NC(=O)C(N)c3ccccc3)[C@H]2SC1 (some centres undefined)
not listed: [5] | [9]
inactive: all other assays above

C[C@@H]1C[C@H]2[C@@H]3CCC4=CC(=O)C=C[C@]4(C)[C@@]3(Cl)[C@@H](O)C[C@]2(C)[C@@]1(OC(=O)c1ccco1)C(=O)CCl
active: [1] 2.96 µM | [2] 10.5 µM | [3] 5.9 µM | [4] 2.96 µM | [6] 23.5 µM | [8] 29.6 µM

CNC(=O)c1cc(Oc2ccc(NC(=O)Nc3ccc(Cl)c(C(F)(F)F)c3)cc2)ccn1
active: [1] 8.33 µM | [2] 9.35 µM | [3] 7.43 µM | [4] 7.43 µM | [5] 20.9 µM | [7] 20.9 µM | [8] 20.9 µM

COc1ccc2cc3[n+](cc2c1OC)CCc1cc2c(cc1-3)OCO2
active: [1] 7.43 µM | [2] 3.32 µM | [3] 14.8 µM | [4] 11.8 µM | [7] 3.32 µM | [9] 2.24 µM

C1CCC(C(CC2CCCCN2)C2CCCCC2)CC1 (centres undefined)
active: [1] 8.33 µM | [2] 13.2 µM | [3] 18.7 µM | [4] 10.5 µM | [5] 11.8 µM | [6] 23.5 µM | [7] 8.33 µM | [8] 9.35 µM

Cc1cccc(Nc2ccncc2S(=O)(=O)NC(=O)NC(C)C)c1
inactive: [2] | [3] | [6]
active: [1] 7.43 µM

CN(C)c1ccc(C(=C2C=CC(=[N+](C)C)C=C2)c2ccc(N(C)C)cc2)cc1
active: [1] 0.0296 µM | [2] 0.001 µM | [3] 0.0166 µM | [4] 0.0372 µM | [5] 0.0935 µM | [6] 0.166 µM | [7] 0.0264 µM | [8] 0.0743 µM

CCCOc1ccc(C(=O)OCCN(CC)CC)cc1N
active: [1] 9.35 µM | [7] 14.8 µM
not listed: [8] | [9]
inactive: all other assays above

OC(Cn1cncn1)(Cn1cncn1)c1ccc(F)cc1F
active: [5] 5.26 µM
not listed: [6] | [9]
inactive: all other assays above

CCc1c2c(nc3ccc(OC(=O)N4CCC(N5CCCCC5)CC4)cc13)-c1cc3c(c(=O)n1C2)COC(=O)[C@]3(O)CC
active: [1] 1.18 µM | [2] 0.418 µM | [3] 0.935 µM | [4] 13.2 µM | [5] 0.372 µM | [8] 0.469 µM

O=P(O)(O)C(O)(Cc1cccnc1)P(=O)(O)O
not listed: [5] | [9]
inactive: all other assays above

CCOC(=O)[C@H](CCc1ccccc1)N[C@H]1CCc2ccccc2N(CC(=O)O)C1=O
active: [1] 18.7 µM | [2] 29.6 µM | [3] 20.9 µM | [4] 20.9 µM | [5] 18.7 µM | [7] 8.33 µM | [8] 18.7 µM

O=C(O)c1cn(C2CC2)c2cc(N3CCNCC3)c(F)cc2c1=O
not listed: [2] | [9]
inactive: all other assays above

Cc1oc(=O)oc1CN1CCN(c2cc3c(cc2F)c(=O)c(C(=O)O)c2n3C(C)S2)CC1 (centres undefined)
active: [3] 13.2 µM
inactive: [1] | [4] | [5] | [7] | [8]

CC(C)OC(=O)C(C(=O)OC(C)C)=C1SC=CS1
not listed: [2] | [5] | [9]
inactive: all other assays above

CCOC(=O)c1ccc(OC(=O)CCCCCN=C(N)N)cc1
not listed: [2] | [5] | [9]
inactive: all other assays above

CN(CCOc1ccc(CC2SC(=O)NC2=O)cc1)c1ccccn1 (centres undefined)
not listed: [2] | [5] | [9]
inactive: all other assays above

CCCN[C@H]1CCc2nc(N)sc2C1
active: [1] 18.7 µM
not listed: [2] | [9]
inactive: all other assays above

COc1cnc(NS(=O)(=O)c2ccc(N)cc2)nc1
inactive: [3] | [5] | [6]
active: [1] 20.9 µM

CC1=CC(=O)c2ccccc2C1=O
active: [1] 16.6 µM | [3] 4.18 µM | [4] 18.7 µM | [6] 20.9 µM | [7] 18.7 µM

Cc1nnc(NS(=O)(=O)c2ccc(N)cc2)s1
inactive: [3]
active: [1] 0.187 µM | [4] 1.18 µM | [7] 9.35 µM | [8] 4.18 µM
